Among the test systems are RPMI-8226 leukemia; OVCAR-8 ovarian; OVCAR-5 ovarian; OVCAR-4 ovarian; SK-OV-3 ovarian; IGROV1 ovarian; OVCAR-3 ovarian; HS 578T breast; NCI/ADR-RES ovarian; T-47D breast.
What all share (experiment): NCI-60 one-dose screen, 48 h (100 = growth as untreated, 0 = no growth, -100 = all killed)
Conditions in all cases: 10 µM

Compounds without any hit were thinned out: in the full panel of roughly 83,000, 20% have a hit.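 Growth was measured after 48 h exposure to one concentration of compound in 96-well plates. Values under 10 count as active.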 Values without a mark were called inactive. Active and inactive are the calls of the source.

`COc1ccc(S(=O)(=O)Nc2c(/C=C\c3cc(OC)c(OC)c(OC)c3)ccc(OC)c2O)cc1`: the growth with RPMI-8226 leukemia is 7.59% (active); in the assay with OVCAR-8 ovarian, -0.813% (active); in the assay with OVCAR-5 ovarian, 29.5%; in the assay with OVCAR-4 ovarian it was 53%; in the assay on SK-OV-3 ovarian, 18.5%; in the assay on IGROV1 ovarian, 33.2%. Moreover, the growth was -8.9% (active) with OVCAR-3 ovarian, -8.12% (active) in the assay on HS 578T breast, -2.42% (active) with NCI/ADR-RES ovarian and 82.2% in the assay on T-47D breast.

Regarding `CCCC(F)C(=O)O` (stereo not given), the growth is 98.4% with RPMI-8226 leukemia; 98.2% in the assay on OVCAR-8 ovarian; 115% with OVCAR-5 ovarian; 106% with OVCAR-4 ovarian; 98.3% in the assay with SK-OV-3 ovarian; 107% in the assay with IGROV1 ovarian. Further, the growth was 116% with OVCAR-3 ovarian, 100% in the assay with HS 578T breast, 108% in the assay with NCI/ADR-RES ovarian and 97.7% in the assay with T-47D breast.

For the molecule `Cc1ccc(S(=O)(=O)OCCN(CCOS(=O)(=O)c2ccc(C)cc2)c2c[nH]c(=O)[nH]c2=O)cc1`, the growth in the assay on RPMI-8226 leukemia is 100%; in the assay on OVCAR-8 ovarian it was 103%; with OVCAR-5 ovarian, 102%; in the assay with OVCAR-4 ovarian it was 97.9%; in the assay on SK-OV-3 ovarian it was 100%; in the assay with IGROV1 ovarian, 112%. In addition, the growth was 120% in the assay with OVCAR-3 ovarian, 140% in the assay on HS 578T breast, 112% with NCI/ADR-RES ovarian and 100% in the assay with T-47D breast.

As to `c1ccc(CSc2nnc3c4c5c(sc4nc(-c4cccnc4)n23)CCCCCC5)cc1`, the growth in the assay on RPMI-8226 leukemia was 20.1%; with OVCAR-8 ovarian it was 20.3%; in the assay with OVCAR-5 ovarian it was 95.2%; with OVCAR-4 ovarian, 27.3%; in the assay with SK-OV-3 ovarian, 71.2%; with IGROV1 ovarian it was 77%. In addition, the growth with OVCAR-3 ovarian was 36.4%; in the assay on HS 578T breast it was 86.2%; in the assay on NCI/ADR-RES ovarian, 100%; in the assay on T-47D breast, 14%.

On to `O=C(Nc1cccc(-n2cc(-c3ccncc3)c(-c3ccc(O)c(Cl)c3)n2)c1)Nc1ccc(Cl)c(Cl)c1`, for which the growth with RPMI-8226 leukemia is -30.8% (active); in the assay on OVCAR-8 ovarian, -24.9% (active); in the assay on OVCAR-5 ovarian it was 31.4%; in the assay on OVCAR-4 ovarian, 13.8%; in the assay on SK-OV-3 ovarian it was 19%; in the assay with IGROV1 ovarian, -0.387% (active). For the same molecule, the growth in the assay on OVCAR-3 ovarian was -16.5% (active); in the assay with HS 578T breast it was -0.243% (active); in the assay on NCI/ADR-RES ovarian, 17.9%; in the assay with T-47D breast, -3.41% (active).

Turning to `O=C(Nc1cccc(-n2cc(-c3ccncc3)c(-c3ccc(O)c(Cl)c3)n2)c1)c1cc(C(F)(F)F)cc(C(F)(F)F)c1`, the growth is 28.8% in the assay on RPMI-8226 leukemia; 42.9% in the assay with OVCAR-8 ovarian; 75% in the assay with OVCAR-5 ovarian; 53.9% with OVCAR-4 ovarian; 87.7% with SK-OV-3 ovarian; 71.8% with IGROV1 ovarian. Moreover, the growth in the assay on OVCAR-3 ovarian was 35.7%; in the assay on HS 578T breast, 60.2%; in the assay on NCI/ADR-RES ovarian, 58.5%; in the assay on T-47D breast, 25.6%.

Turning to `CN(C)CCCn1c(=O)c2ccccc2c2cnc3[nH]ccc3c21`, the growth in the assay with RPMI-8226 leukemia is -23.6% (active); in the assay on OVCAR-8 ovarian, 6.28% (active); in the assay on OVCAR-5 ovarian, 19.5%; in the assay on OVCAR-4 ovarian it was 2.71% (active); in the assay with SK-OV-3 ovarian it was 4.51% (active); in the assay on IGROV1 ovarian, 9.28% (active). The growth in the assay on OVCAR-3 ovarian was 17.9%; in the assay on HS 578T breast, 24.8%; in the assay on NCI/ADR-RES ovarian, 26.5%; in the assay with T-47D breast, -11.3% (active).

Regarding `c1ccc(CNc2ncnc3scc(-c4cccs4)c23)nc1`, the growth was 40.9% in the assay with RPMI-8226 leukemia; 63.1% in the assay with OVCAR-8 ovarian; 99% in the assay on OVCAR-5 ovarian; 41.2% with OVCAR-4 ovarian; 85.1% in the assay on SK-OV-3 ovarian; 63.6% in the assay on IGROV1 ovarian. For the same molecule, the growth with OVCAR-3 ovarian is 52.8%; in the assay with HS 578T breast, 79.7%; with NCI/ADR-RES ovarian it was 58.8%; with T-47D breast, 47.3%.

With `CCOC(=O)c1ccoc1`, the growth was 102% in the assay with RPMI-8226 leukemia; 101% with OVCAR-8 ovarian; 90.7% in the assay with OVCAR-5 ovarian; 104% with OVCAR-4 ovarian; 93.3% in the assay on SK-OV-3 ovarian; 101% in the assay on IGROV1 ovarian. Also, the growth was 101% with OVCAR-3 ovarian, 100% in the assay with HS 578T breast, 108% in the assay with NCI/ADR-RES ovarian and 94.3% with T-47D breast.

Consider `COc1ccc(-c2nnc(-c3c(-c4ccccc4)nc4ncccn34)o2)cc1OC`, for which the growth in the assay on RPMI-8226 leukemia was 94.8%; with OVCAR-8 ovarian it was 99%; with OVCAR-5 ovarian, 91.7%; with OVCAR-4 ovarian it was 93.1%; in the assay on SK-OV-3 ovarian, 95.9%; in the assay on IGROV1 ovarian it was 98.5%. The growth in the assay on OVCAR-3 ovarian was 108%; in the assay with HS 578T breast it was 98.3%; with NCI/ADR-RES ovarian, 101%; in the assay on T-47D breast, 87.2%.

On to `CCCCCCCCCCCCCC[n+]1ccc(C(N)=O)cc1`, for which the growth in the assay on RPMI-8226 leukemia was -41.2% (active); in the assay with OVCAR-8 ovarian it was 1.18% (active); with OVCAR-5 ovarian it was -4.86% (active); in the assay with OVCAR-4 ovarian, 32.4%; in the assay with SK-OV-3 ovarian, 34.3%; in the assay with IGROV1 ovarian it was 110%. Further, the growth in the assay on OVCAR-3 ovarian is -27.1% (active); with HS 578T breast it was -14.5% (active); in the assay on NCI/ADR-RES ovarian, 96.1%; in the assay on T-47D breast, 46.9%.

For `Cc1cc(Nc2ccc(Cl)cc2)nc(NCCCNc2ccnc3cc(Cl)ccc23)n1`, the growth with RPMI-8226 leukemia is -59.8% (active); with OVCAR-8 ovarian it was -53.5% (active); in the assay on OVCAR-5 ovarian, -5.16% (active); in the assay with OVCAR-4 ovarian it was -3.7% (active); in the assay with SK-OV-3 ovarian it was -78.7% (active); in the assay on IGROV1 ovarian, 6.54% (active). The growth in the assay with OVCAR-3 ovarian was -80.1% (active); in the assay with HS 578T breast it was -53.4% (active); with NCI/ADR-RES ovarian it was 2.15% (active); in the assay with T-47D breast, -90.2% (active).

Take `O=C(N/N=C/c1ccccc1O)C(O)(c1ccccc1)c1ccccc1`: the growth in the assay with RPMI-8226 leukemia is 62%; with OVCAR-8 ovarian it was 60.1%; with OVCAR-5 ovarian, 73.9%; in the assay on OVCAR-4 ovarian it was 26.7%; in the assay on SK-OV-3 ovarian, 66.9%; with IGROV1 ovarian, 43.7%. The growth with OVCAR-3 ovarian is 8.52% (active); in the assay on HS 578T breast it was 74%; in the assay on NCI/ADR-RES ovarian it was 35.9%; in the assay with T-47D breast, 48.1%.

As for `CCN1CCCC1CNC(=O)c1ncc(-c2ccc(C(F)(F)F)cc2)c(NC2CCCCCC2)n1` (stereo not given), the growth in the assay on RPMI-8226 leukemia is 58.9%; with OVCAR-8 ovarian, 74%; in the assay on OVCAR-5 ovarian, 101%; in the assay with OVCAR-4 ovarian, 78%; in the assay on SK-OV-3 ovarian, 89.9%; with IGROV1 ovarian it was 77%. Besides, the growth was 79.5% in the assay on OVCAR-3 ovarian, 92.1% with HS 578T breast, 89.7% in the assay on NCI/ADR-RES ovarian and 78.9% with T-47D breast.

For `O=C(Nc1ccncc1)C(=O)c1cn(S(=O)(=O)c2cc(Cl)cc(Cl)c2)c2ccccc12`, the growth is 57.1% with RPMI-8226 leukemia; 69.1% with OVCAR-8 ovarian; 89% with OVCAR-5 ovarian; 75.5% in the assay on OVCAR-4 ovarian; 97.2% with SK-OV-3 ovarian; 57.6% in the assay on IGROV1 ovarian. Also, the growth in the assay on OVCAR-3 ovarian was 59.7%; in the assay with HS 578T breast, 69.6%; in the assay with NCI/ADR-RES ovarian, 55.3%; in the assay with T-47D breast, 56.8%.

On to `COc1ccc2c(c1)C(=O)c1c-2c(OCCN2CCCCC2)nc2ccc(OC)cc12`, for which the growth in the assay with RPMI-8226 leukemia was 16.4%; in the assay with OVCAR-8 ovarian it was 18.6%; with OVCAR-5 ovarian, 63.6%; in the assay with OVCAR-4 ovarian, 41.9%; with SK-OV-3 ovarian, 34.5%; in the assay on IGROV1 ovarian it was 4.11% (active). Further, the growth in the assay with OVCAR-3 ovarian is 22%; in the assay with HS 578T breast, 57.8%; with NCI/ADR-RES ovarian it was 26%; in the assay with T-47D breast, 36.6%.

`CC(=O)N(C)c1ccc(Nc2ccc(Nc3ccc(N(C)C(C)=O)cc3)c3c2C(=O)c2ccccc2C3=O)cc1`: the growth was 53.5% in the assay on RPMI-8226 leukemia; 71.2% with OVCAR-8 ovarian; 97.1% in the assay with OVCAR-5 ovarian; 63.7% in the assay on OVCAR-4 ovarian; 78.2% with SK-OV-3 ovarian; 32.6% in the assay on IGROV1 ovarian. Also, the growth in the assay with OVCAR-3 ovarian was 78.7%; in the assay on HS 578T breast, 58.3%; in the assay on NCI/ADR-RES ovarian it was 86%; in the assay with T-47D breast, 54.7%.

On to `Cc1cc(N(CCCNc2ccnc3cc(Cl)ccc23)Cc2ccc3c(c2)OCO3)nc(N2CCCCC2)n1`, for which the growth with RPMI-8226 leukemia was -49.5% (active); with OVCAR-8 ovarian, -11.2% (active); in the assay with OVCAR-5 ovarian, 4.69% (active); in the assay on OVCAR-4 ovarian it was -9.93% (active); in the assay on SK-OV-3 ovarian, 31.3%; in the assay on IGROV1 ovarian it was -51.1% (active). Besides, the growth with OVCAR-3 ovarian was -71.8% (active); with HS 578T breast, -32.4% (active); in the assay on NCI/ADR-RES ovarian it was 7.45% (active); with T-47D breast it was -37.3% (active).

Take `O=C1/C(=C\c2cn(C(=O)c3ccc(Cl)cc3)c3ccccc23)c2ccccc2N1C(=O)c1ccc(Cl)cc1`: the growth in the assay on RPMI-8226 leukemia is 57.5%; in the assay on OVCAR-8 ovarian it was 78.7%; in the assay on OVCAR-5 ovarian, 115%; in the assay on OVCAR-4 ovarian, 72%; with SK-OV-3 ovarian, 77%; in the assay on IGROV1 ovarian, 80%. Also, the growth in the assay with OVCAR-3 ovarian was 84.3%; in the assay with HS 578T breast it was 80.5%; with NCI/ADR-RES ovarian, 83.4%; in the assay with T-47D breast it was 61.7%.

For the origin of these results see PubChem BioAssay (NCI).
